High-throughput results (PubChem)
D2 PAM-1 = Beta-Arrestin HTS for Positive Allosteric Modulators of the Human D2 Dopamine Receptor: Potentiators; potentiation, % (concentration not given with the values); AID 624464, 2012; DiscoveRx D2 beta-arrestin cells, luminescence, 90 min; 100% = 57 uM dopamine signal; 360,000 tested, 0.23% active; D(2) dopamine receptor (Homo sapiens), P14416; in the data active means potentiation above about 50%; inconclusive means mostly about 30% to 49%
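D2 cells co-treated with compound plus 50 nM dopamine (EC20) for 90 min at 37 deg C to detect potentiation. Beta-arrestin recruitment was read as enzyme-fragment luminescence after 1 h at ambient temperature. Full response was set by 57 uM dopamine.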
D2 ag-1 = HTS Assay for Allosteric Agonists of the Human D2 Dopamine Receptor: Primary Screen for Agonists | D(2) dopamine receptor (Homo sapiens), P14416 | HEK293 T-REx D2 cells, calcium flux agonist mode | activation, % at 2 µM | 340,000 tested, 0.53% active;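 active means activation over 3 SD above normal in the single-dose calcium agonist read, cut at about 30% in these data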; further: 0% is about no effect
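HEK293 Trex D2 cells, tetracycline-induced, o/n 30 C 5% CO2; no-wash Ca dye, RT 30–90 min; 10-cycle baseline, 23 nl cpd added, kinetic Ca read 180 s; agonist hits = positive Ca response.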
D2 ag-2 = Beta-Arrestin HTS for Positive Allosteric Modulators of the Human D2 Dopamine Receptor: Agonists. DiscoveRx PathHunter D2 beta-arrestin, luminescence, 90 min; 100% = 57 uM dopamine signal. activation, % (concentration not given with the values). 360,000 tested, 0.084% active; in the data active means activation above about 40%; inconclusive means between about 15% and that limit
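DiscoveRx PathHunter D2 beta-arrestin cells (2,100/well) attached overnight, then compound-stimulated 90 min at 37 C in HBSS/10 mM HEPES/0.1% Tween-20 buffer; beta-galactosidase complementation read by luminescence after 1 h at ambient temperature. Dopamine 57 uM final (EC100) as control.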
D2 antagonist = HTS Assay for Allosteric Antagonists of the Human D2 Dopamine Receptor: Primary Screen for Antagonists | D(2) dopamine receptor (Homo sapiens), P14416 | HEK293 TREx D2 cells, calcium flux, dopamine EC80 | inhibition, % at 10 µM | 340,000 tested, 2% active; in the data active means inhibition above about 30%; inactive means below that, where a call was filed; further: 0% is about no effect
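Cells plated overnight at 30 C with tetracycline; no-wash calcium dye, 30–90 min RT; 10 s baseline; compound pinned; 180 s read; EC80 dopamine added; another 180 s read.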
D2 PAM-2 = HTS Assay for Positive Allosteric Modulators of the Human D2 Dopamine Receptor: Primary Screen for Potentiators. D(2) dopamine receptor (Homo sapiens), P14416. HEK293 T-REx D2, calcium flux, EC20 dopamine potentiation. potentiation, % at 10 µM. 340,000 tested, 0.34% active. AID 485347, 2010;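 active means potentiation over 3 SD above the plate norm, cut at about 30% in these data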; further: 0% is about no effect
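Tetracycline-induced Hek293 Trex D2 cells, force-coupled to calcium, loaded with no-wash calcium dye. Compound added with 180 s kinetic read for agonism, then EC20 dopamine and a further 180 s read for potentiation.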
LDHA inh = qHTS assay for inhibitors of human lactate dehydrogenase. L-lactate dehydrogenase A chain (Homo sapiens), P00338. purified LDHA, NADH/diaphorase-resazurin fluorescence; stronger effect = lower value. activity change, % (values are at about 110 or 230 µM). 480,000 tested, 0.15% active. AID 1347041, 2019; in the data active means activity change below about -30%; inconclusive means mostly about -25% to -30%;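 further: plate controls were DMSO wells for no effect and wells without enzyme for full effect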
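Resorufin fluorescence (ex540/em590), read at 0 and 20 min after diaphorase/resazurin addition, reports the NADH left after a 5 min room-temperature reaction of 2 nM human LDH5 with 0.06 mM NADH and 0.2 mM pyruvate.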
D3 ag = qHTS of D3 Dopamine Receptor Agonist: D3 Dopamine Receptor B-arrestin Agonist Confirmatory Assay. DiscoveRx D3 beta-arrestin cells, luminescence, 90 min. shares compounds with D2 ag-1. Potency, µM (titrated, usually from 76.9 µM), inactives show top-dose activation, hits mostly activators. 2,300 tested, 4% active;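 further: potency means the concentration at half of the fitted maximal effect; 100% = dopamine control response; nearly all actives have a fitted effect of over 70% in size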
Target sequence (P35462 whole entry, looked up): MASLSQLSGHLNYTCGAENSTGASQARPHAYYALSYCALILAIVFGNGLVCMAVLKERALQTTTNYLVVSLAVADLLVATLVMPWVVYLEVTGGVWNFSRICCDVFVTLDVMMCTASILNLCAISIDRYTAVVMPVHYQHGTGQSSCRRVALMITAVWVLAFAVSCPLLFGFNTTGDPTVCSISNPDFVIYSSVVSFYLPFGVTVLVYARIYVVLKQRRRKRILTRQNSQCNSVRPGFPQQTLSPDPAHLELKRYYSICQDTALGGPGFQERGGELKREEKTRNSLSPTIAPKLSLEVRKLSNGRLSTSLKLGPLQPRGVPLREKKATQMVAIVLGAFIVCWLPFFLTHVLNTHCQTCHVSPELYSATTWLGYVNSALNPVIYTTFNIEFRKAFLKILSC
D2 ag-3 = qHTS of D3 Dopamine Receptor Agonist: D2 Dopamine Receptor B-arrestin Agonist Counterscreen | DiscoveRx PathHunter D2 beta-arrestin, luminescence, 90 min; response scale: percent relative to full dopamine signal | AID 720507, 2013 | shares compounds with D2 ag-1 | 2,300 tested, 5.9% active | Potency, µM (titrated, usually from 76.9 µM), for inactives: at the top dose activation, actives largely listed as activators; further: potency means the concentration at half of the fitted maximal effect; % of control where 0% means no effect; nearly all actives have a fitted effect of over 70% in size
An asterisk follows results filed as active; u = inconclusive; x = no result shown. Only some compounds are listed: those with a hit (about 2.1% of all), similar ones and a draw of the others. Unless noted, the call rests on the fitted dose curve; in most records, active means well fitted activation curve with a large enough effect; inconclusive means small, poorly fitted or top-dose-only effect; inactive means flat fitted curve, though single readings scatter.

SMILES	D2 PAM-1	D2 ag-1	D2 ag-2	D2 antagonist	D2 PAM-2	LDHA inh	D3 ag	D2 ag-3
CN1CCN(C2CC(=O)N(c3ccc4c(c3)OCCO4)C2=O)CC1 (stereo not drawn)	14.5	1.0	-1.4	-1.7	-12.2	1.8	x	x
CCNC(=O)NC(=O)CSc1cc(C)c2ccccc2n1	x	x	x	x	x	-0.3	x	x
COc1ccc(C2=NOC3(CC(=O)N(c4ccc5ccccc5c4)C3=O)C2)c(OC)c1 (stereo not drawn)	4.5	6.4	1.3	13.5	3.4	-5.2	5.2%	0.8%
CCN(CC(=O)Nc1ccccc1C(F)(F)F)C(=O)c1ccc2c(=O)n3c(nc2c1)CCC3	2.0	1.2	0.7	-6.1	8.2	-2.3	x	x
CCOC(=O)C(NCCc1ccccc1)(NC(=O)CC)C(F)(F)F (stereo not drawn)	5.9	1.9	3.2	-8.3	-6.3	-0.1	0.4%	0.6%
CCN(CC(=O)NCc1ccc(Cl)cc1)C(=O)COc1cccc(C(F)(F)F)c1	-12.0	0.1	-4.3	-17.2	3.6	-3.5	x	x
COc1ccc(NC(=O)C(C)N2CCN(C)CC2)cc1 (stereo not drawn)	3.5	79.1*	-1.6	-20.8	-29.4	-24.3	-2.5%	-2.0%
Cc1nc(NC(=O)C2CCN(c3ccc(C#N)cn3)CC2)sc1C	x	x	x	x	x	-0.3	x	x
CCc1cc(C(=O)NNC(=O)CCN2CCN(c3ccccc3)CC2)sc1C	-21.6	79.7*	3.6	66.4*	-14.6	-3.4	u	u
Cc1cc(C)c(NC(=O)c2sc3nc4c(cc3c2N)C(=O)CC(C)(C)C4)c(C)c1	-6.7	44.2*	0.6	5.2	-9.6	-1.4	-4.6%	0.9%
CC1(C)CC(O)(CNCc2ccc3c(c2)OCO3)CCO1 (stereo not drawn)	18.2	70.2*	u	87.8*	-21.6	-5.3	30.0%	u
Cc1cc(C)n2nc(C(=O)Nc3ccn(Cc4ccccc4C)n3)cc2n1	-0.9	51.0*	0.0	-7.7	0.4	-5.8	2.1%	-1.9%
N#Cc1c(/N=C/c2ccc(-c3ccccc3C(=O)O)o2)sc2c1CCCC2	14.4	65.8*	13.7	-13.4	-10.9	0.5	u	u
O=C(c1ccc(F)cc1)N(Cc1ccco1)C1CCS(=O)(=O)C1 (stereo not drawn)	-14.2	2.2	-0.5	-16.9	1.0	-1.9	x	x
Cc1ccc(/C=N/c2sc3c(c2C#N)CCC3)o1	-17.4	2.5	-2.2	9.0	7.6	-4.5	x	x
Nc1cccc(-c2nc3ncccc3o2)c1	-4.4	0.4	-0.7	6.2	4.9	-2.1	x	x
CCOc1cc(CN2CCN(c3ncccn3)CC2)ccc1OC	-4.6	77.6*	u	77.3*	-35.8	-23.7	20.0%	u
CCCn1nc(C(=O)Nc2nc(C)cs2)c2ccccc2c1=O	x	x	x	x	x	-16.9	x	x
CSCCC(NC(=O)c1ccccc1Br)C(=O)N1CCCC(C(F)(F)F)C1 (stereo not drawn)	-25.2	0.3	-0.6	2.4	9.6	-5.7	x	x
O=C(Nc1ccc2c(c1)oc1ccccc12)c1ccc2c(c1)OCO2	-12.4	0.5	-1.7	10.4	-12.1	-3.1	x	x
CCOc1ccc(NC(=S)N2CCN(S(=O)(=O)c3ccc(C)cc3)CC2)cc1	5.9	-0.8	-1.3	-1.9	-5.2	-9.9	x	x
COC(=O)c1ccccc1NC(=O)CSc1nncc2ccccc12	x	x	x	x	x	-3.6	x	x
O=C(CN1CCN(CCC(=O)Nc2ccccc2F)CC1)Nc1ccc(F)cc1	-21.3	0.7	-3.3	15.1	-9.5	0.1	x	x
COc1ccc(OCCN2CCN(C(=O)c3ccc(OC(F)F)c(OC)c3)CC2)cc1	0.8	11.5	3.5	-3.9	11.5	-9.6	x	x
COC(=O)C(N)Cc1ccc(Cl)cc1 (stereo not drawn)	-2.0	-1.0	-6.0	-8.3	13.2	-8.1	x	x
SMILES	D2 PAM-1	D2 ag-1	D2 ag-2	D2 antagonist	D2 PAM-2	LDHA inh	D3 ag	D2 ag-3
COc1ccc(-c2nn(-c3ccccc3)cc2C2CC(c3cccs3)=NN2S(C)(=O)=O)cc1 (stereo not drawn)	x	x	x	x	x	-0.2	x	x
CN1Cc2ccccc2N(CC(=O)NCc2ccccc2)C1=O	-8.3	x	-2.5	x	-1.7	-13.7	x	x
O=C(NCc1cccnc1)C(=O)NCC(c1ccco1)N1CCN(c2ccccc2)CC1 (stereo not drawn)	8.3	31.9*	u	19.2	-7.6	-3.9	u	u
COc1ccc(CCNC(=O)c2cc(C3CC3)on2)cc1OC	-3.0	0.0	-4.1	-4.2	-1.0	-2.6	-10.0%	0.3%
C=CCNc1nc(C(=O)OCc2cccc(F)c2F)cs1	x	x	x	x	x	-6.3	x	x
CN(C)CCC(OC(=O)C1(c2ccccc2)CCCC1)c1ccccc1 (stereo not drawn)	x	x	x	x	x	2.6	x	x
COc1ccccc1OCCCCN1CCN(c2ccccc2OC)CC1	-35.9	0.9	-2.7	3.9	7.4	-22.9	x	x
CCc1ccccc1/C=C/C(=O)O	x	x	x	x	x	-7.6	x	x
CCCCn1cc(S(=O)(=O)c2ccc(OCC)cc2)c(=O)c2cc(C)ccc21	x	x	x	x	x	-10.9	x	x
CCOC(=O)c1cc2cc(C(C)CC)ccc2[nH]1 (stereo not drawn)	x	x	x	x	x	6.1	x	x
COc1cccc(/C=C(\C#N)C(=O)Nc2ccccc2C(=O)O)c1OC	x	x	x	x	x	3.1	x	x
CCOC(=O)N1CCC(NC(=O)c2ccc(CS(=O)c3cccc(Cl)c3)o2)CC1 (stereo not drawn)	-7.1	43.6*	1.0	54.1*	-15.0	-1.6	-2.6%	-0.4%
